Bioassay records from PubChem BioAssay.
Shown are actives, neighbours in structure and some others; about 6.4% of the full set was active somewhere.
Gal4-VP16 FLuc – VP16 counterscreen qHTS for inhibitors of ROR gamma transcriptional activity. Drosophila S2 Gal4-VP16 UAS-luciferase, luminescence, 20 h. Potency, µM (top dose mostly 53.6 µM), without a hit: top-dose activity, negative = inhibition, usual class: inhibitors. 310,000 tested, 3.5% active. AID 2546, 2010;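 note: Gal4-VP16 expression switched on by copper sulfate through the metallothionein promoter; nearly all actives have a fitted effect of over 50% in size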
RORg inh – qHTS for inhibitors of ROR gamma transcriptional activity; Potency, µM (top dose mostly 53.6 µM), inactives show top-dose activity change, negative = inhibition, most hits filed as inhibitors; AID 2551, 2010; Nuclear receptor ROR-gamma (Mus musculus), P51450; 310,000 tested, 5.4% active; Drosophila S2 Gal4-RORgamma UAS-luciferase reporter, 20 h; note: nearly all actives have a fitted effect of over 60% in size
Target sequence (P51450 whole entry, looked up, the tested form may be a part): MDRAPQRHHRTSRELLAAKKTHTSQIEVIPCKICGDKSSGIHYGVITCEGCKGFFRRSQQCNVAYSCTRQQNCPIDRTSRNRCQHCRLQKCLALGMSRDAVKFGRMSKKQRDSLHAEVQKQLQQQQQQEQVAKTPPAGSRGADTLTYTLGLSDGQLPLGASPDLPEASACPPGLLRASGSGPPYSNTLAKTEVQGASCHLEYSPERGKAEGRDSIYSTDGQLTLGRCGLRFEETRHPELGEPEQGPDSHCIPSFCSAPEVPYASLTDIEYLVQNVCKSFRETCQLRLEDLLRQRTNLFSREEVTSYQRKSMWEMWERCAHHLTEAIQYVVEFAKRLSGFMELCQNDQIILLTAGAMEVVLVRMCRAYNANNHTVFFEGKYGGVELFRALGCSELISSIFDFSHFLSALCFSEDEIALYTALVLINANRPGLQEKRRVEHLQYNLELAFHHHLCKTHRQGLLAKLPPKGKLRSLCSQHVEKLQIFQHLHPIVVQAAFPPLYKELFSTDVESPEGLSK
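Compounds are pin-transferred onto Drosophila Schneider cells expressing a copper-inducible Gal4–ROR gamma transactivation domain fusion. After 1 hr, copper sulfate is added to 700 uM final; luciferase is read 20 hr later.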
KinaseGlo FLuc – Counterscreen for Luciferase (Kinase-Glo TM) Inhibition; 200,000 tested, 0.28% active; Kinase-Glo luciferase, ATP luminescence, 8 min; Luciferin 4-monooxygenase (Photuris pensylvanica), Q27757; Potency, µM (titrated, usually from 38.3 µM), for the others: at the highest dose activity change, negative = inhibition, most hits filed as inhibitors; note: nearly all actives have a fitted effect of over 60% in size
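Compound is pinned into ATP-containing buffer (10 uM ATP, imidazole pH 7.2, 7 mM MgCl2). Kinase-Glo luciferase reagent is then added. Light output is recorded following an 8-min room-temperature incubation.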
* hit, by the source's call; ? = inconclusive; . = no result given; [ ] = remark or other dose. Calls come from the whole dose curve; as a rule, active = well fitted curve in the direction sought with a large enough effect; inconclusive = small, poorly fitted or top-dose-only effect, or another doubt; inactive = no such curve, though single readings can be large; an effect the other way counts as inactive or inconclusive. % is set by controls: 0 for no effect and ±100 for the full control effect; potency is the fitted concentration of half-maximal effect.

SMILES	Gal4-VP16 FLuc	RORg inh	KinaseGlo FLuc
Cc1ccc(NC(=O)CSc2nnc(-c3cccs3)o2)cc1S(=O)(=O)N1CCCCC1	3%	2%	-2%
O=C(O)C1CCN(c2nc(-c3ccccc3)c3cc(Br)ccc3n2)CC1	-4%	-29%	.
O=C(NC(=S)Nc1cccc(Cl)c1N1CCCCC1)c1ccco1	7.1µM*	4µM*	0%
O=C(Nc1ncccn1)C1c2ccccc2Oc2ccccc21	-1%	-16%	6%
COC(=O)[C@H](COC(C)(C)C)NC(=O)O[C@@H]1C(=O)c2cc(OC)ccc2O[C@H]1c1cccc(OC)c1	-22%	13%	3%
COc1cccc(N2CCN(C(=O)c3cccc(NC4=NC5CS(=O)(=O)CC5S4)c3)CC2)c1 (centres undefined)	-20%	-4%	.
CCn1cnc2cc(NCc3cccs3)ccc21	3%	-18%	2%
O=C1C2C3C=CC(C3)C2C(=O)N1CCCCCCN1C(=O)C2C3C=CC(C3)C2C1=O (centres undefined)	0%	?	11µM*
CCN(CC)CCCN(c1ccccc1)C1Cc2ccccc2C1	-21%	-42%	.
Cc1cc(C)c(NC(=O)C2CCCO2)c(C)c1NC(=O)C1CCCO1 (centres undefined)	-6%	-33%	.
COc1ccc(NC(=O)c2cnc(C)cn2)c2ncccc12	0.56µM*	0.32µM*	-3%
O=C1CCCN1c1ccc(N2CCCC2=O)cc1	3%	-15%	.
COc1cccc(C2c3[nH]c4ccccc4c3C[C@H]3C(=O)N(c4ccccc4C(=O)NCCCN4CCOCC4)C(=O)N23)c1 (some centres undefined)	?	9%	.
Cc1ncsc1C(=O)N1CCCC(C(=O)c2ccc3ccccc3c2)C1 (centres undefined)	-1%	42%	.
CS(=O)(=O)N1CCC(C(=O)Nc2ccccc2Br)CC1	-4%	2%	.
Cc1cc(-c2cccs2)c(C#N)c(=S)[nH]1	?	10µM*	.
O=C(NC(=S)Nc1ccc2c(c1)OCCO2)c1ccccc1F	?	10µM*	-3%
Cc1cccc(Nc2nnc(SCC3CCCCO3)s2)c1 (centres undefined)	-11%	10µM*	-1%
CCOC(=O)c1ccc(NC(=O)NNC(=O)CCc2ccc(OC)cc2)cc1	0%	13%	.
COc1ccc(-c2csc(Nc3ncccn3)n2)cc1C	-6%	16%	.
O=C(N/N=C1\CC(c2ccccc2)Oc2ccccc21)c1cccnc1 (centres undefined)	4µM*	5.6µM*	-3%
CC(C)CO/N=C1/C[C@@H](O)[C@@H](O)[C@@H]2[C@@H]3C(=O)N(Cc4ccc5c(c4)OCO5)C(=O)[C@H]3CC[C@H]12	1%[10 µM]	0%[10 µM]	.
COCCCn1c(-c2ccccc2Cl)n[nH]c1=S	?	16µM*	0%
COc1ccccc1C(=O)NC1CCN(C(=S)NCCc2ccccc2)CC1	1%	16%	-3%
CCn1nc(C)cc1-c1nnc(Sc2ncc([N+](=O)[O-])s2)n1C	4.5µM*	5µM*	.
SMILES	Gal4-VP16 FLuc	RORg inh	KinaseGlo FLuc
Cc1nc(NC(=O)CSc2nnc(-c3ccc4c(c3)OCO4)o2)c(Cl)cc1Cl	1%	-43%	0%
O=C(O)COc1ccc(OCCNC[C@@H](O)COc2ccccc2)cc1	2%	18%	-1%
O=C(NNC(=O)c1cccc(O)c1)Nc1ccc([N+](=O)[O-])cc1	-1%	12%	2%
Cc1sc2ncnc(NCCCn3ccnc3)c2c1C	2%	14%	.
COCCNC(=S)NC12CC3CC(CC(C3)C1)C2	4.5µM*	3.5µM*	17%
COc1ccc2[nH]cc(CCNc3ncncc3-c3ccoc3)c2c1	11µM*	-6%	.
O=C(Nc1ccccc1Cl)NC1CCCCCCC1	?	35%	.
Cc1cc(Nc2n[nH]c(N)c2C#N)ccc1F	?	24%	.
O=C(Nc1nc(-c2ccncc2)cs1)c1ccco1	4%	0%[10 µM]	-7%
CCc1ccc(/C=N/NC(=O)c2nnn(-c3nonc3N)c2CN2CCOCC2)cc1	3%	9%	.
Cn1ncc(Cl)c1C(=O)Nc1ccc(CN2CCCCC2)cc1	-11%	-30%	.
Cc1ccc(C(=O)C(C)OC(=O)c2nc(Cl)ccc2Cl)cc1 (centres undefined)	2%	10%	.
Cc1[nH]c2ccccc2c1CCNC(=O)c1ccc2c(c1[N+](=O)[O-])C(=O)c1ccccc1C2=O	?	10µM*	-2%
O=C(NC(=S)NCc1ccco1)c1cccc(Cl)c1	8.9µM*	6.3µM*	.
O=C(N/N=C\c1ccc(CNS(=O)(=O)c2ccccc2)o1)C(=O)Nc1ccc(F)cc1	16%	?	3%
COc1cccc(NC(=S)NC(C)c2ccc(OC)c(OC)c2)c1 (centres undefined)	?	7.9µM*	0%
COc1ccc(Cn2c(C)nnc2-c2cnn(C)c2N)cc1	-14%	19%	8%
O=C(O)COn1c(-c2ccc(Cl)cc2)nc2ccc(Cl)cc21	0%	1%	5%
O=C(CCc1ccccc1)NNC(=S)NCCc1ccccc1	?	7.9µM*	.
CC(C)CN(c1ccccc1)S(=O)(=O)c1nnc(NC(=O)C(C)C)s1	-4%	3%	.
COc1ccc(-c2ccoc2)cc1C1C2C=CCC(C)C2C(=O)N1Cc1ccccc1 (centres undefined)	?	-40%	.
c1ccc(-n2ncc3c(NCc4cccs4)ncnc32)cc1	-29%	?	0%
CCN(CC)CCn1c(NCc2ccco2)nc2ccccc21	2%	-30%	2%
CCCN(CCC)C(=O)c1ccc2c(=O)n(Cc3ccco3)c(=S)[nH]c2c1	?	3.2µM*	5%
C=CCOc1c(Br)cc(/C=N/NC(=O)Cc2ccc(C(F)(F)F)cc2[N+](=O)[O-])cc1OC	18µM*	?	0%
SMILES	Gal4-VP16 FLuc	RORg inh	KinaseGlo FLuc
COc1cc2c(cc1OC)-c1cc3cc(OC)c(OC)cc3c(=O)n1CC2	-28%	?	0%
O=C1COc2ccccc2N1Cc1c(F)cccc1Cl	2%	1%	.
O=C(CSc1nc2ccccc2c(=O)n1Cc1ccc(F)cc1)NCc1cccs1	5µM*	2.8µM*	2%
Cc1c(NC(=S)NC(=O)c2ccc(Br)o2)c(=O)n(-c2ccccc2)n1C	3%	2%	1%
S=c1[nH]nc(-c2ccccc2)c2ccccc12	11µM*	7.1µM*	-4%
O=c1c2cn[nH]c2[nH]c(=S)n1-c1ccccc1F	-1%	6%	-7%
COc1ccccc1NC(=O)CSc1nnc(-c2ccoc2C)n1C	4%	12%	.
CCN(CC)c1ccc(/C=N/NC(=O)c2cccc(S(=O)(=O)Nc3ccccc3OC)c2)c(O)c1	4.5µM*	2.5µM*	1%
O=C(Nc1ccccc1F)NC1CCCc2ccccc21 (centres undefined)	?	8%	.
COc1ccc(CCNc2ncnc3sccc23)cc1OC	0.63µM*	?	-4%
Cc1c(Cl)cccc1NC(=S)Nc1ccc2[nH]c(=O)[nH]c2c1	-17%	0%	.
